Results on eight compounds are retold here after PubChem BioAssay (Tox21).

Experiment [1] is described as follows: qHTS assay to identify aromatase inhibitors - cell viability counter screen (AID 743084).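 Further: cells stimulated with testosterone during compound exposure; nearly all actives have a fitted effect of over 55% in size.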
In experiment [2] the target is Aryl hydrocarbon receptor (Homo sapiens) (UniProt P35869). As to the kind of experiment: qHTS assay to identify small molecule that activate the aryl hydrocarbon receptor (AhR) signaling pathway (AID 743085).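 Further: HG2L7.5c1 human HepG2 liver cells with stably integrated DRE-driven firefly reporter; series mostly up to about 70 µM; nearly all actives have a fitted effect of over 15% in size.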 Summed up:
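Compounds were tested in HepG2 hepatocellular carcinoma cells harbouring a stably integrated luciferase gene under control of 20 DREs. Increased reporter signal after 24 h treatment at 37C was taken as AhR activation.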
Background: Quantitative high-throughput screening tests each substance at several concentrations.

Experiment [3] in a line: qHTS assay to identify small molecule that activate the aryl hydrocarbon receptor (AhR) signaling pathway - cell viability counter screen (AID 743086).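 Further: HepG2 liver cells carrying the AhR DRE luciferase reporter; series mostly up to about 70 µM; nearly all actives have a fitted effect of over 45% in size.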 The method in brief: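 HepG2-AhR-luc (HG2L7.5c1) cells, 4000/well, treated 24 h at 37 C with compound; viability measured as CellTiter-Fluor fluorescence after 30 min in the same wells as the luciferase read.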
Experiment [4] addresses Peroxisome proliferator-activated receptor gamma (Homo sapiens) (UniProt P37231). The experiment in a line: qHTS assay to identify small molecule agonists of the peroxisome proliferator-activated receptor gamma (PPARg) signaling pathway (AID 743094; active means well fitted activation curve with a large enough effect in the signal ratio in the repeat runs, not every such curve was filed as active; the % refers to the signal ratio). The method in brief:
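Cell-based bla reporter, HEK293H background, PPARg-driven UAS. Pre-incubation 5 h, 37C, 5% CO2. Compound 17 h, 37C. Substrate 1 h RT; fluorescence.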

The target is the same in experiment [5]. As to the kind of experiment: qHTS assay to identify small molecule antagonists of the peroxisome proliferator-activated receptor gamma (PPARg) signaling pathway (AID 743191; calls by dose curve; further: series mostly up to about 63 µM; nearly all actives have a fitted effect of over 30% in size). Summed up:
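GeneBLAzer PPARg UAS-bla HEK293H cells, 5 h post-plating, exposed to compounds 17 h at 37C. LiveBLAzer B/G FRET substrate added for 1 h at room temperature; beta-lactamase reporter read by fluorescence intensity.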

A short description of experiment [6]: qHTS assay to identify small molecule antagonists of the peroxisome proliferator-activated receptor gamma (PPARg) signaling pathway - cell viability counter screen (AID 743194). Further: nearly all actives have a fitted effect of over 55% in size. Summed up:
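Cytotoxicity counter screen in PPARg-bla HEK293H cells, same wells as reporter assay. Compounds plus 50 nM rosiglitazone (final) for 17 h at 37 C, then viability read by CellTiter-Glo luminescence.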

The nature of experiment [7]: qHTS assay for small molecule agonists of the antioxidant response element (ARE) signaling pathway (AID 743202; active means well fitted activation curve with a large enough effect in the signal ratio in the repeat runs, not every such curve was filed as active; the % refers to the signal ratio). The method in brief: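 HepG2 ARE-bla reporter line, 2,000 cells/well; 5 h preincubation 37 C/5% CO2; compound (DMSO) 16 h 37 C; B/G FRET substrate 2 h RT; fluorescence intensity.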
Experiment [8] is described as follows: qHTS assay for small molecule agonists of the antioxidant response element (ARE) signaling pathway - cell viability counter screen (AID 743203; calls by dose curve; further: nearly all actives have a fitted effect of over 55% in size). Summed up: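 Measured in the same wells as the beta-lactamase ARE reporter, this read-out is CellTiter-Glo luminescence from HepG2 ARE-bla cells given compounds for 16 hrs.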
Experiment [9] in a line: qHTS assay for small molecule activators of the heat shock response signaling pathway - cell viability counter screen (AID 743209). Further: nearly all actives have a fitted effect of over 50% in size. The method in brief: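 Same-well multiplex: after 2.5 h room-temperature incubation with LiveBLAzer B/G substrate and fluorescence reading, CellTiter-Glo reagent was added to HSE-bla HeLa cells that had received compound for 5 h at 37 C; luminescence read after 30 min.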

A short description of experiment [10]: qHTS assay for small molecule activators of the heat shock response signaling pathway (AID 743210; active means well fitted activation curve with a large enough effect in the signal ratio in the repeat runs, with a control signal flat, not every such curve was filed as active; the % refers to the signal ratio; further: series mostly up to about 63 µM). Summed up: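 Beta-lactamase reporter read-out: FRET substrate fluorescence after 2.5 h at RT, following 5 h compound treatment at 37 C of HeLa cells carrying HSE-driven bla reporter; quantitative HTS format.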
Experiment [11] is described as follows: qHTS assay to identify small molecule agonists of the peroxisome proliferator-activated receptor delta (PPARd) signaling pathway - cell viability counter screen (AID 743211). Further: nearly all actives have a fitted effect of over 55% in size. The method in brief: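 Counter screen for cytotoxicity run in parallel with the PPARd reporter screen. Beta-lactamase reporter HEK293H cells exposed to compounds 17 h; ATP-based CellTiter-Glo luminescence quantified viability.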

Experiment [12] has as its target Peroxisome proliferator-activated receptor delta (Homo sapiens) (UniProt Q03181). The experiment in a line: qHTS assay to identify small molecule agonists of the peroxisome proliferator-activated receptor delta (PPARd) signaling pathway (AID 743212; calls by dose curve). The method in brief:
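Read-out: beta-lactamase FRET fluorescence after 2 h room-temperature incubation with LiveBLAzer B/G substrate. Cells were HEK293H carrying a UAS-bla reporter for PPARd, treated at 37 C with DMSO-dissolved compounds.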

For experiment [13] the target is unchanged. The experiment in a line: qHTS assay to identify small molecule antagonists of the peroxisome proliferator-activated receptor delta (PPARd) signaling pathway (AID 743215; active means well fitted inhibition curve with a large enough effect in the signal ratio in the repeat runs, not every such curve was filed as active; the % refers to the signal ratio;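 further: cells stimulated with agonist L165041 at 300 nM final during compound exposure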; further: potency means the concentration at half of the fitted maximal effect). Summed up: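 Fluorescence from cleaved LiveBLAzer B/G FRET substrate (2 h, room temperature) reports PPARd-driven beta-lactamase in HEK293H UAS-bla cells. Cells had been treated 17 h at 37 C with compound plus 300 nM final L165041.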

Experiment [14] can be described thus: qHTS assay to identify small molecule agonists of the farnesoid-X-receptor (FXR) signaling pathway - cell viability counter screen (AID 743218). Further: nearly all actives have a fitted effect of over 45% in size. The method in brief:
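Readout: CellTiter-Glo luminescence, 30 min RT, multiplexed after the FXR-bla FRET reading. HEK 293T FXR-UAS-bla cells received compound 5 h post-plating and were incubated 16 h at 37 C.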

The nature of experiment [15]: qHTS assay to identify small molecule antagonists of the farnesoid-X-receptor (FXR) signaling pathway - cell viability counter screen (AID 743221; active means well fitted cell-killing curve with a large enough effect in the repeat runs, not every such curve was filed as active; further: nearly all actives have a fitted effect of over 50% in size). Summed up: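 Multiplexed counter screen: viability of FXR-bla HEK 293T cells under agonist stimulation by chenodeoxycholic acid (50 uM, final) and test compound for 16 h at 37 C, measured by CellTiter-Glo luminescence in the reporter wells.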

Experiment [16] concerns the target Vitamin D3 receptor (Homo sapiens) (UniProt P11473). The experiment in a line: qHTS assay to identify small molecule agonists of the vitamin D receptor (VDR) signaling pathway (AID 743222; calls by dose curve). Summed up:
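Following 4 h attachment at 37C, VDR-bla cells (2,000 per well) received DMSO-dissolved compounds or controls. After 16 h incubation, LiveBLAzer B/G FRET substrate was added and fluorescence read 2 h later at room temperature.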

Experiment [17] shares this target. As to the kind of experiment: qHTS assay to identify small molecule antagonists of the vitamin D receptor (VDR) signaling pathway (AID 743223; active means well fitted inhibition curve with a large enough effect in the signal ratio in the repeat runs, not every such curve was filed as active; the % refers to the signal ratio). The method in brief:
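Cells carrying a VDR-driven beta-lactamase reporter (VDR-bla) were co-treated with compound and 3 nM final 1alpha,25-dihydroxyvitamin D3 for 16 h at 37C; reporter activity was measured as FRET substrate fluorescence after 2 h at room temperature.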

Experiment [18] can be described thus: qHTS assay to identify small molecule antagonists of the peroxisome proliferator-activated receptor delta (PPARd) signaling pathway - cell viability counter screen (AID 743213). Further: nearly all actives have a fitted effect of over 50% in size. Summed up:
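PPARd-bla HEK293H cells were treated with compounds plus agonist L165041 (300 nM final) for 17 h at 37 C. Viability was then read in the same wells by CellTiter-Glo luminescence after 30 min at room temperature.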

The target in experiment [19] is Bile acid receptor (Homo sapiens) (UniProt Q96RI1). The experiment in a line: qHTS assay to identify small molecule antagonists of the farnesoid-X-receptor (FXR) signaling pathway (AID 743217; active means well fitted inhibition curve with a large enough effect in the signal ratio in the repeat runs, not every such curve was filed as active; the % refers to the signal ratio). Summed up: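 FRET fluorescence after 2 h room-temperature LiveBLAzer loading gives the readout. Prior step: FXR-bla HEK 293T cells, seeded and incubated 5 h, received test compounds plus 50 uM final CDCA for 16 h at 37 °C.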
Chain of Bile acid receptor (Homo sapiens) (Q96RI1 whole entry, looked up): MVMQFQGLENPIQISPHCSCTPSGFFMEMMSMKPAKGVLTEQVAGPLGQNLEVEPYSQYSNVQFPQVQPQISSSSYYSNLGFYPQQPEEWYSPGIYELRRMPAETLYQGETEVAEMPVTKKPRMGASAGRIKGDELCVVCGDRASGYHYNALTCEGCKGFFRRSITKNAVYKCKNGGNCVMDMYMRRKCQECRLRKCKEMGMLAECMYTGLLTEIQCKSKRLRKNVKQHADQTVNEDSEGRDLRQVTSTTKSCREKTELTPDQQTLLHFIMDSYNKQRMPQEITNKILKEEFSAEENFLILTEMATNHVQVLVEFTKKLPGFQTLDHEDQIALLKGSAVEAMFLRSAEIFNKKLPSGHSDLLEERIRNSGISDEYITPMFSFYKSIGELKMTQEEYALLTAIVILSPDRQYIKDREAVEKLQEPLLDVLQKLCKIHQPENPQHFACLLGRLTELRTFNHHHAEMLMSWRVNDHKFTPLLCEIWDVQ

The target is the same in experiment [20]. As to the kind of experiment: qHTS assay to identify small molecule agonists of the farnesoid-X-receptor (FXR) signaling pathway (AID 743220; active means well fitted activation curve with a large enough effect in the signal ratio in the repeat runs, not every such curve was filed as active; the % refers to the signal ratio). Summed up:
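FXR-UAS-bla HEK 293T cells carrying a UAS-driven beta-lactamase reporter were plated for 5 h at 37C/5% CO2, then exposed to DMSO-dissolved Tox21 10K compounds for 16 h at 37C. A LiveBLAzer B/G FRET substrate was loaded for 2 h at room temperature before fluorescence reading.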

“And” between values parts separate entries of the source, which are not always exact repeats. Identical values can stand only once. Inconclusive results are not listed. More than one record can exist for a structure, and the calls need not agree. The source made the active and inactive calls. Unless noted, the call rests on the fitted dose curve; in most records, active means well fitted curve in the direction sought with a large enough effect in the repeat runs; inconclusive means weak or mixed curves; inactive means no such curve, though single readings can be large; an effect the other way counts as inactive or inconclusive.

Chain of Peroxisome proliferator-activated receptor gamma (Homo sapiens) (P37231 whole entry, looked up): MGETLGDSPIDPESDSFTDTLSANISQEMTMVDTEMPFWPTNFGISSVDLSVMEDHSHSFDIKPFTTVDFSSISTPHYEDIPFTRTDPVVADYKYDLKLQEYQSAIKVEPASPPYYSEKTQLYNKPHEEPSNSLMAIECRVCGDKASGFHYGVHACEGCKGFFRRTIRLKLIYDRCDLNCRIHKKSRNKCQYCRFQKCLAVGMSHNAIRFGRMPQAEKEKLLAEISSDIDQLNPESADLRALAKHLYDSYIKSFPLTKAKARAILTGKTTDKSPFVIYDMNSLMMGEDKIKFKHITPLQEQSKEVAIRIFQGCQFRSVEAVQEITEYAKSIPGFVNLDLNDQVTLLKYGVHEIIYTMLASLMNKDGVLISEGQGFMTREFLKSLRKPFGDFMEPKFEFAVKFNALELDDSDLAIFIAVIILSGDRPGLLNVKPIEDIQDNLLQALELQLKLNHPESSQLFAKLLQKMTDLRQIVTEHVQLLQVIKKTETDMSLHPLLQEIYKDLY
Chain of Peroxisome proliferator-activated receptor delta (Homo sapiens) (Q03181 whole entry, looked up): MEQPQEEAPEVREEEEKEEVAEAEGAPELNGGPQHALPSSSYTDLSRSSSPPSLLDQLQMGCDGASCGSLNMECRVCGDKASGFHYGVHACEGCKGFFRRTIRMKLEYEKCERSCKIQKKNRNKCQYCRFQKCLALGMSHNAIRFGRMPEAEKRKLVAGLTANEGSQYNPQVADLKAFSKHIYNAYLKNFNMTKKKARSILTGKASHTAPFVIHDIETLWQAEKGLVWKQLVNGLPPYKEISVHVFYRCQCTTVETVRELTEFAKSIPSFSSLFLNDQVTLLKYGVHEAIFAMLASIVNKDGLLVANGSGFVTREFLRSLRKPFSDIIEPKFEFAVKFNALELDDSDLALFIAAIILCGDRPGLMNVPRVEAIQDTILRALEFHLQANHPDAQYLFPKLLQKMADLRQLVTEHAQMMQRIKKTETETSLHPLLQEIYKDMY
Chain of Aryl hydrocarbon receptor (Homo sapiens) (P35869 whole entry, looked up): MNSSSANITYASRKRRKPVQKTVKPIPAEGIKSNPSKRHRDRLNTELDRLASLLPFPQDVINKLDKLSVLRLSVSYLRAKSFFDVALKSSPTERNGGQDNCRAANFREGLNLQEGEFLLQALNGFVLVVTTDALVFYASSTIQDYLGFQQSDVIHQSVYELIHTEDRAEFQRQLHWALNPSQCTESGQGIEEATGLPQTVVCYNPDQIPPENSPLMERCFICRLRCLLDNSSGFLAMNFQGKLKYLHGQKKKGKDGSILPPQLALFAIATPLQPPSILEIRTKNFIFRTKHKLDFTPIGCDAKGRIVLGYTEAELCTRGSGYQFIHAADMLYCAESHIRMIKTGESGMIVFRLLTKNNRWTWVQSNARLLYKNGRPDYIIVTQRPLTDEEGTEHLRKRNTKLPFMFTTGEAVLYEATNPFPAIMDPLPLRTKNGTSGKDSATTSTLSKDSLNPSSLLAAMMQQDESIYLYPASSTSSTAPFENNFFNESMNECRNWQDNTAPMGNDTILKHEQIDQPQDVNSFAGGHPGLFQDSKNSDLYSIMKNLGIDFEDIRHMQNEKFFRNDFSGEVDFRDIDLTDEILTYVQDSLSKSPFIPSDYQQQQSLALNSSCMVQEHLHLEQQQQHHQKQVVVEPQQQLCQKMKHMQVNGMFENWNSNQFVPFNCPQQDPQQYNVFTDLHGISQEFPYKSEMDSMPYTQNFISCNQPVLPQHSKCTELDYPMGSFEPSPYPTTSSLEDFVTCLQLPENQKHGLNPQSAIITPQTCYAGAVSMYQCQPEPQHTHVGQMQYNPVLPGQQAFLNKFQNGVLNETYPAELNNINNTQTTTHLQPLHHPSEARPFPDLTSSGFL
Chain of Vitamin D3 receptor (Homo sapiens) (P11473 whole entry, looked up): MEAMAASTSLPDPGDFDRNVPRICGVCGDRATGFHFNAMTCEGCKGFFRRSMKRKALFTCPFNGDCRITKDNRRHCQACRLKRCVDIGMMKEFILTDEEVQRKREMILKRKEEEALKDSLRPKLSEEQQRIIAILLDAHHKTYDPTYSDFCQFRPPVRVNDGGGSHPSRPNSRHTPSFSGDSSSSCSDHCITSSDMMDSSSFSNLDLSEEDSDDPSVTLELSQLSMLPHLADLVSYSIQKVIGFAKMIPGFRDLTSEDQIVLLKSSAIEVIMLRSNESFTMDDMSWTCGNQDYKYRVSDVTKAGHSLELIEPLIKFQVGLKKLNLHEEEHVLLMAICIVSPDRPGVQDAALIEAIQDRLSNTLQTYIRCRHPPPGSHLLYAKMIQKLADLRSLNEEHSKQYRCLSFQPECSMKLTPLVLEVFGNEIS

For `CCc1cccc(C)c1N`, the Potency entry in [1], in [2], in experiment [7], in [10], in experiment [13] and in experiment [14] was “inactive” in each case. Also, in [15], the Potency entry was “inactive”. For the same compound, the outcome in experiment [3], in [4], in experiment [5], in experiment [6], in experiment [8] and in experiment [9] was inactive. Also, the compound was called inactive in experiment [11], in [12], in [16] and in experiment [17].

Consider `c1c[nH]cn1`, for which the Potency result in experiment [1], in experiment [2], in experiment [10], in experiment [13], in [14] and in experiment [15] was “inactive” in each case. Moreover, the compound was classed as inactive in experiment [3], in experiment [4], in [5], in experiment [6], in experiment [8] and in experiment [9]. Moreover, the compound was classed as inactive in experiment [11], in [12], in [18], in [16] and in [17].

Regarding `ON=C1CCCCC1`, the Potency result in experiment [1], in experiment [2], in experiment [7], in [10], in experiment [14] and in [15] was “inactive” each time. Also, the call in experiment [3], in experiment [4], in experiment [5], in [6], in experiment [8] and in [9] was inactive. Further, the compound was classed as inactive in experiment [11], in experiment [12], in experiment [18], in experiment [16] and in experiment [17]. Moreover, in [13], the Potency entry is “inactive and 43.6 µM (active)”.

With `CCCCC(CC)CO` (centres undefined), the Potency entry in [1], in experiment [2], in experiment [7], in experiment [10], in experiment [13] and in experiment [14] was “inactive” throughout. Also, the Potency result in experiment [15] is “inactive”. Moreover, the compound was classed as inactive in experiment [3], in experiment [4], in experiment [5], in [6], in experiment [8] and in [9]. Besides, the compound was classed as inactive in experiment [11], in experiment [12], in experiment [18], in experiment [19], in [20] and in [16]. Further, the compound was classed as inactive in experiment [17].

On to `C=CCOC(=O)c1ccccc1C(=O)OCC=C`, for which the Potency entry in experiment [1], in experiment [2], in experiment [7], in experiment [10], in experiment [14] and in [15] was “inactive” in each case. The outcome in [3], in [4], in experiment [5], in [6], in experiment [8] and in [9] was inactive. For the same compound, the call in [11], in experiment [19] and in experiment [20] was inactive.

In the case of `COc1ccc(NC(C)=O)cc1N`, the Potency result in experiment [1], in [2], in [7], in experiment [10], in experiment [13] and in experiment [14] was “inactive” in each case. The Potency result in [15] was “inactive”. Moreover, the call in experiment [3], in experiment [4], in [5], in experiment [6], in experiment [8] and in [9] was inactive. Also, the call in experiment [11] and in [12] was inactive.

On to `CC(=O)CC(=O)Nc1ccccc1`, for which the Potency entry in [1], in experiment [2], in experiment [10], in experiment [13], in [14] and in experiment [15] was “inactive” in each case. The result in experiment [3], in experiment [4], in experiment [5], in experiment [6], in experiment [8] and in [9] was inactive. Besides, the result in experiment [11], in experiment [12], in experiment [19], in experiment [20], in experiment [16] and in [17] was inactive.

In the case of `O=C(O)c1ccccc1C(c1ccc(O)cc1)c1ccc(O)cc1`, the Potency entry in experiment [1], in [2], in [10], in experiment [13], in [14] and in [15] was “inactive” each time. Also, the compound was classed as inactive in experiment [3], in [4], in experiment [5], in experiment [8], in experiment [9] and in experiment [11]. Also, the outcome in experiment [12] and in experiment [18] was inactive.
